Measured values taken from PubChem BioAssay AID1159580 (chemical genetic matrix, 2015).
Screen size: about 5,500 compounds; about 2,000 (36%) were called active. About 18% were inconclusive and are not listed. Rule as the data show it: active = normalized growth mostly below about 0.91 (no sharp cut-off); inconclusive = no clear call, values can overlap the other calls; inactive = mostly above about 0.92. The list shows a part of the results.

Assay: chemical genetic growth profiling, strain panel (AID 1159580);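 also: tested at 20 µM; growth read once vehicle control cultures reached saturation at 30 °C; 1 = growth at the plate median or of vehicle wells; lower values mean less growth of the strain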
Settings: growth OD
[1] = S. cerevisiae deletion strains, locus YMR263W, strain SAP30, active compounds read low
[2] = S. cerevisiae deletion strains, locus YNL153C, strain GIM3, active compounds read low
[3] = S. cerevisiae deletion strains, locus YAL013W, strain DEP1, active compounds read low
[4] = S. cerevisiae deletion strains, locus YBR229C, strain ROT2, active compounds read low
[5] = S. cerevisiae deletion strains, locus YDL101C, strain DUN1, active compounds read low
[6] = S. cerevisiae deletion strains, locus YDR150W, strain NUM1, active compounds read low
[7] = S. cerevisiae deletion strains, locus YEL061C, strain CIN8, active compounds read low
[8] = S. cerevisiae deletion strains, locus YGR078C, strain PAC10, active compounds read low
[9] = S. cerevisiae deletion strains, locus YHR030C, strain SLT2, active compounds read low
[10] = S. cerevisiae deletion strains, locus YHR087W, strain rtc3, active compounds read low
[11] = S. cerevisiae deletion strains, locus YJL187C, strain SWE1, active compounds read low
[12] = S. cerevisiae deletion strains, locus YJR043C, strain POL32, active compounds read low
[13] = S. cerevisiae deletion strains, locus YJR075W, strain HOC1, active compounds read low
[14] = S. cerevisiae deletion strains, locus YLR039C, strain RIC1, active compounds read low
[15] = S. cerevisiae deletion strains, locus YLR058C, strain SHM2 (second series), active compounds read low
[16] = S. cerevisiae deletion strains, locus YLR085C, strain ARP6, active compounds read low
[17] = S. cerevisiae deletion strains, locus YLR262C, strain YPT6, active compounds read low
[18] = S. cerevisiae deletion strains, locus YML094W, strain GIM5, active compounds read low
[19] = S. cerevisiae deletion strains, locus YMR219W, strain ESC1, active compounds read low
[20] = S. cerevisiae deletion strains, locus YNL298W, strain CLA4 (second series), active compounds read low
[21] = S. cerevisiae deletion strains, locus YNL322C, strain KRE1, active compounds read low
[22] = S. cerevisiae deletion strains, locus YNR030W, strain Alg12, active compounds read low
[23] = S. cerevisiae deletion strains, locus YPL055C, strain LGE1, active compounds read low
[24] = S. cerevisiae deletion strains, locus YPL241C, strain CIN2, active compounds read low
[25] = S. cerevisiae deletion strains, locus YPR135W, strain CTF4, active compounds read low

Measured: normalized growth

Nc1nc(OCc2ccccc2)c2[nH]cnc2n1
inactive: S. cerevisiae deletion strains, locus YAL040C, strain CLN3, active compounds read low 0.994 | S. cerevisiae deletion strains, locus YCL061C, strain MRC1 (second series), active compounds read low 1 | S. cerevisiae deletion strains, locus YDR363W, strain ESC2, active compounds read low 1.02 | S. cerevisiae deletion strains, locus YER002W, strain NOP16, active compounds read low 1 | [1] 1 | [2] 0.999 | S. cerevisiae deletion strains, locus YNL175C, strain NOP13, active compounds read low 0.982 | S. cerevisiae deletion strains, locus YNL197C, strain WHI3, active compounds read low 0.984 | S. cerevisiae deletion strains, locus YNL224C, strain SQS1, active compounds read low 1.02 | S. cerevisiae deletion strains, locus YOR083W, strain WHI5 (second series), active compounds read low 1.01

O=[N+]([O-])c1cc(C(F)(F)F)c(N2CCCCC2)cc1N1CCCCC1
inactive: [3] 0.996 | [4] 0.994 | [5] 1.03 | [6] 1.01 | [7] 0.967 | [8] 1.01 | [9] 1.01 | [10] 0.98 | [11] 0.977 | [12] 1.01 | [13] 0.996 | [14] 0.864 | [15] 0.974 | [16] 0.915 | [17] 0.972 | [18] 0.973 | [19] 0.983 | [1] 1.01 | S. cerevisiae deletion strains, locus YMR307W, strain GAS1, active compounds read low 1.02 | [2] 1.03 | [20] 1.03 | [21] 0.989 | [22] 0.989 | [23] 0.978 | [24] 1.02 | [25] 0.977 | S. cerevisiae strains, strain wild type, active compounds read low 0.992

O=[N+]([O-])c1ccc(N2CCCCC2)nc1N1CCCCC1
inactive: [3] 0.967 | [4] 0.96 | [5] 0.978 | [6] 0.961 | [7] 0.95 | [8] 0.963 | S. cerevisiae deletion strains, locus YGR229C, strain SMI1, active compounds read low 0.961 | [10] 0.943 | [11] 0.954 | [12] 0.977 | [13] 0.914 | [15] 0.954 | [18] 0.9 | [1] 0.95 | [20] 0.906 | [22] 0.89 | [23] 0.908
active: [9] 0.587 | [14] 0.581 | [16] 0.568 | [17] 0.59 | [19] 0.944 | [2] 0.909 | [21] 0.921 | [24] 0.803 | [25] 0.587

CCCCC/C=C/CCC(=O)N[C@H]1[C@H](Oc2c3cc4cc2Oc2ccc(cc2Cl)[C@@H](O[C@@H]2O[C@H](CO)[C@@H](O)[C@H](O)[C@H]2NC(C)=O)[C@@H]2NC(=O)[C@H](NC(=O)[C@@H]4NC(=O)[C@H]4NC(=O)C(Cc5ccc(c(Cl)c5)O3)NC(=O)[C@H](N)c3ccc(O)c(c3)Oc3cc(O)cc4c3)c3ccc(O)c(c3)-c3c(OC4O[C@H](CO)[C@@H](O)[C@H](O)[C@@H]4O)cc(O)cc3[C@@H](C(=O)O)NC2=O)O[C@H](CO)[C@@H](O)[C@@H]1O (stereo partly drawn)
inactive: S. cerevisiae deletion strains, locus YAL021C, strain ccr4, active compounds read low 1 | S. cerevisiae deletion strains, locus YAL026C, strain drs2, active compounds read low 1 | S. cerevisiae deletion strains, locus YAL030W, strain snc1, active compounds read low 0.995 | S. cerevisiae deletion strains, locus YBL061C, strain skt5, active compounds read low 0.987 | S. cerevisiae deletion strains, locus YBR009C, strain hhf1, active compounds read low 0.996 | S. cerevisiae deletion strains, locus YBR023C, strain chs3, active compounds read low 0.998 | S. cerevisiae deletion strains, locus YBR171W, strain sec66, active compounds read low 1 | S. cerevisiae deletion strains, locus YBR231C, strain swc5, active compounds read low 0.991 | S. cerevisiae deletion strains, locus YBR279W, strain paf1, active compounds read low 0.997 | S. cerevisiae deletion strains, locus YCL011C, strain gbp2, active compounds read low 1.01 | S. cerevisiae deletion strains, locus YCL016C, strain dcc1, active compounds read low 0.995 | S. cerevisiae deletion strains, locus YCL061C, strain MRC1, active compounds read low 0.999 | S. cerevisiae deletion strains, locus YCL069W, strain vba3, active compounds read low 0.996 | S. cerevisiae deletion strains, locus YCR088W, strain abp1, active compounds read low 1.01 | S. cerevisiae deletion strains, locus YDL005C, strain med2, active compounds read low 0.995 | S. cerevisiae deletion strains, locus YDL040C, strain nat1, active compounds read low 1 | S. cerevisiae deletion strains, locus YDR001C, strain nth1, active compounds read low 1 | S. cerevisiae deletion strains, locus YDR069C, strain doa4, active compounds read low 1 | S. cerevisiae deletion strains, locus YDR137W, strain rgp1, active compounds read low 1.01 | S. cerevisiae deletion strains, locus YDR159W, strain sac3, active compounds read low 0.977 | S. cerevisiae deletion strains, locus YDR195W, strain ref2 0.918 | S. cerevisiae deletion strains, locus YDR297W, strain sur2, active compounds read low 0.998 | S. cerevisiae deletion strains, locus YDR334W, strain swr1, active compounds read low 1.01 | S. cerevisiae deletion strains, locus YDR335W, strain msn5, active compounds read low 0.998 | S. cerevisiae deletion strains, locus YDR392W, strain spt3, active compounds read low 0.967 | S. cerevisiae deletion strains, locus YEL003W, strain gim4, active compounds read low 0.989 | S. cerevisiae deletion strains, locus YEL037C, strain rad23, active compounds read low 1.05 | S. cerevisiae deletion strains, locus YEL061C, strain CIN8 (second series), active compounds read low 0.999 | S. cerevisiae deletion strains, locus YER015W, strain faa2, active compounds read low 0.999 | S. cerevisiae deletion strains, locus YER016W, strain bim1, active compounds read low 1.01 | S. cerevisiae deletion strains, locus YER111C, strain swi4, active compounds read low 0.987 | S. cerevisiae deletion strains, locus YER155C, strain BEM2 (second series), active compounds read low 1.01 | S. cerevisiae deletion strains, locus YFR010W, strain ubp6, active compounds read low 1.03 | S. cerevisiae deletion strains, locus YGL167C, strain pmr1, active compounds read low 0.993 | S. cerevisiae deletion strains, locus YGL173C, strain kem1, active compounds read low 0.994 | S. cerevisiae deletion strains, locus YGL227W, strain vid30, active compounds read low 1 | S. cerevisiae deletion strains, locus YGL240W, strain doc1, active compounds read low 0.973 | S. cerevisiae deletion strains, locus YGL253W, strain hxk2, active compounds read low 1 | S. cerevisiae deletion strains, locus YHR013C, strain ard1, active compounds read low 0.981 | S. cerevisiae deletion strains, locus YHR027C, strain rpn1, active compounds read low 1 | [9] 0.964 | S. cerevisiae deletion strains, locus YHR079C, strain IRE1, active compounds read low 0.956 | S. cerevisiae deletion strains, locus YHR142W, strain chs7, active compounds read low 1.03 | S. cerevisiae deletion strains, locus YJL092W, strain hpr5, active compounds read low 1 | S. cerevisiae deletion strains, locus YJL095W, strain BCK1 (second series), active compounds read low 1 | S. cerevisiae deletion strains, locus YJL095W, strain BCK1, active compounds read low 0.956 | S. cerevisiae deletion strains, locus YJL115W, strain asf1, active compounds read low 0.996 | S. cerevisiae deletion strains, locus YJL129C, strain trk1, active compounds read low 1 | S. cerevisiae deletion strains, locus YJL154C, strain vps35, active compounds read low 1.01 | S. cerevisiae deletion strains, locus YJL164C, strain tpk1, active compounds read low 1.01 | S. cerevisiae deletion strains, locus YJL166W, strain qcr8, active compounds read low 0.993 | [11] 1 | S. cerevisiae deletion strains, locus YJR066W, strain TOR1, active compounds read low 0.935 | S. cerevisiae deletion strains, locus YKL160W, strain elf1, active compounds read low 0.995 | S. cerevisiae deletion strains, locus YKR026C, strain gcn3, active compounds read low 0.99 | S. cerevisiae deletion strains, locus YKR091W, strain srl3, active compounds read low 0.996 | S. cerevisiae deletion strains, locus YLL001W, strain dnm1, active compounds read low 1.02 | S. cerevisiae deletion strains, locus YLL026W, active compounds read low 0.996 | S. cerevisiae deletion strains, locus YLL041C, strain sdh2, active compounds read low 1 | S. cerevisiae deletion strains, locus YLR027C, strain aat2, active compounds read low 1.01 | S. cerevisiae deletion strains, locus YLR113W, strain HOG1, active compounds read low 0.942 | S. cerevisiae deletion strains, locus YLR221C, strain rsa3, active compounds read low 1.01 | S. cerevisiae deletion strains, locus YLR258W, strain gsy2, active compounds read low 1.01 | S. cerevisiae deletion strains, locus YLR262C, strain YPT6 (second series), active compounds read low 1.01 | S. cerevisiae deletion strains, locus YLR320W, strain mms22, active compounds read low 0.988 | S. cerevisiae deletion strains, locus YLR342W, strain FKS1, active compounds read low 0.988 | S. cerevisiae deletion strains, locus YLR357W, strain rsc2, active compounds read low 1 | S. cerevisiae deletion strains, locus YLR370C, strain arc18, active compounds read low 1 | S. cerevisiae deletion strains, locus YLR384C, strain iki3, active compounds read low 1 | S. cerevisiae deletion strains, locus YML120C, strain ndi1, active compounds read low 1.01 | S. cerevisiae deletion strains, locus YMR058W, strain fet3, active compounds read low 1 | S. cerevisiae deletion strains, locus YMR125W, strain sto1, active compounds read low 1.01 | S. cerevisiae deletion strains, locus YMR129W, active compounds read low 0.998 | S. cerevisiae deletion strains, locus YMR205C, strain PFK2, active compounds read low 0.993 | S. cerevisiae deletion strains, locus YMR231W, strain pep5, active compounds read low 0.991 | S. cerevisiae deletion strains, locus YNL071W, strain lat1, active compounds read low 1 | S. cerevisiae deletion strains, locus YNL183C, strain NPR1, active compounds read low 0.936 | S. cerevisiae deletion strains, locus YNL209W, strain ssb2, active compounds read low 1 | S. cerevisiae deletion strains, locus YNL248C, strain rpa49, active compounds read low 1.01 | S. cerevisiae deletion strains, locus YNL322C, strain KRE1 (second series), active compounds read low 0.991 | S. cerevisiae deletion strains, locus YNR049C, strain mso1, active compounds read low 1.01 | S. cerevisiae deletion strains, locus YOR001W, strain rrp6, active compounds read low 1.01 | S. cerevisiae deletion strains, locus YOR070C, strain gyp1, active compounds read low 1.02 | S. cerevisiae deletion strains, locus YOR080W, strain dia2, active compounds read low 0.98 | S. cerevisiae deletion strains, locus YOR083W, strain WHI5, active compounds read low 1 | S. cerevisiae deletion strains, locus YOR106W, strain vam3, active compounds read low 1.02 | S. cerevisiae deletion strains, locus YOR231W, strain MKK1, active compounds read low 0.961 | S. cerevisiae deletion strains, locus YOR265W, strain rbl2, active compounds read low 1 | S. cerevisiae deletion strains, locus YOR270C, strain vph1, active compounds read low 0.993 | S. cerevisiae deletion strains, locus YOR290C, strain snf2, active compounds read low 1.01 | S. cerevisiae deletion strains, locus YPL051W, strain arl3, active compounds read low 1.01 | S. cerevisiae deletion strains, locus YPL078C, strain atp4, active compounds read low 0.999 | S. cerevisiae deletion strains, locus YPL106C, strain sse1, active compounds read low 0.971 | S. cerevisiae deletion strains, locus YPL240C, strain hsp82, active compounds read low 0.999 | S. cerevisiae deletion strains, locus YPL256C, strain CLN2, active compounds read low 0.946
